High-throughput results from PubChem.
HTT aggregate – mutant huntingtin aggregation inhibition; PC12 HttQ103-GFP aggregates, Acumen cytometry, 40 h; hit rate 1.1% among 220,000; Potency, µM (titrated, usually from 46.1 µM), for the others: at the top dose activity change, negative = inhibition, hits mostly inhibitors; note: % is set by controls: 0 for no effect and ±100 for the full control effect; nearly all actives have a fitted effect of over 60% in size
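Steps: seed 1500 PC12 HTTQ103-GFP cells/well; add tebufenozide, 100 nM final; add compound titration; add ATPLite reagent; quantify GFP aggregates by laser scanning cytometry.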
HTT ATP protect – Huntington cell model cytoprotection by ATP luminescence | AID 1471 | PC12 HTT-Q103 induced, cytoprotection, ATP luminescence, 40 h | hit rate 0.14% among 230,000 | Potency, µM (titrated, usually from 56.4 µM), inactives show cytoprotection (ATP increase), hits mostly activators; note: % of control where 0% means no effect; nearly all actives have a fitted effect of over 45% in size
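Compounds added alongside 100 nM tebufenozide, which induces toxic Q103 huntingtin exon 1-GFP in stable PC12 cells; surviving cells quantified by luminescent ATP measurement. Medium: phenol red-free DMEM, 5% equine and 5% calf serum.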
Anesthetic bind – binds horse apoferritin like a general anesthetic; AID 485281; hit rate 0.074% among 350,000; Potency, µM (series often up to 77.5 µM), for inactives: top-dose activity change, negative = displacement, usual class: inhibitors; apoferritin/1-aminoanthracene competitive binding, fluorescence; note: % is set by controls: 0 for no effect and ±100 for the full control effect; nearly all actives have a fitted effect of over 20% in size
Target sequence (P02791 2-175 limits assumed): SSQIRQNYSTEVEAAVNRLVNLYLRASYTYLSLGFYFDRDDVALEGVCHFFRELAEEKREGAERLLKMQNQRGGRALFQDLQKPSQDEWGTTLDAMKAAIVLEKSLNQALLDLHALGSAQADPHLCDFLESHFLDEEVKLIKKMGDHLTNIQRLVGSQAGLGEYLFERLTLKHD
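In PBS, apoferritin at 10 uM is loaded with 1-AMA from a 50% saturated solution. After 10 min of compound exposure at ambient temperature, reduced 535 nm fluorescence indicates probe displacement.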
Epigenetic derep – epigenetic control regulation, reporter derepression; murine LDR cells, GFP reporter derepression, 30 h; Potency, µM (top dose mostly 53.9 µM), inactives show at the top dose GFP activation, hits mostly activators; hit rate 0.2% among 280,000; note: % of control where 0% means no effect; nearly all actives have a fitted effect of over 60% in size
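Readout is the number of GFP-expressing murine LDR cells, counted by cytometry following washing. Cells were treated with compound for 30 h at 37 C; the stably integrated CMV-GFP locus is normally silent.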
PINK1 modulator – changes PINK1 expression | PINK1 immunofluorescence, high-content cytometry, 24 h | Potency, µM (series often up to 76.6 µM), inactives show at the highest dose activation (PINK1 increase), hits mostly activators | hit rate 0.2% among 410,000 | AID 624263; active = well fitted activation curve with a large enough effect; inconclusive = small, poorly fitted or top-dose-only effect; cell line not stated here; note: % of control where 0% means no effect; nearly all actives have a fitted effect of over 65% in size
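PINK1 protein, normally rapidly degraded, was detected by immunofluorescence after 24 hour compound treatment of a stable cell line. Titration data (5 concentrations) came from laser-scanning cytometry, with CCCP-treated wells as controls.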
TSG101-PTAP inh – blocks PTAP/TSG101 interaction to inhibit HIV-1 budding | Q99816 | Fluorescence polarization, FITC-PTAP peptide / Tsg101 binding | 340,000 tested, under 10 active | Potency, µM (top dose mostly 115 µM), inactives show at the top dose activity change, negative = inhibition, usual class: inhibitors; active = well fitted inhibition curve with a large enough effect in the main read-out, with a control signal flat, not every such curve was filed as active; inconclusive = small, poorly fitted or top-dose-only effect, or effect the other way, or a change in a side signal; inactive = no such curve, though single readings can be large or run the other way; note: % of control where 0% means no effect
Target sequence (Q99816 whole entry, looked up): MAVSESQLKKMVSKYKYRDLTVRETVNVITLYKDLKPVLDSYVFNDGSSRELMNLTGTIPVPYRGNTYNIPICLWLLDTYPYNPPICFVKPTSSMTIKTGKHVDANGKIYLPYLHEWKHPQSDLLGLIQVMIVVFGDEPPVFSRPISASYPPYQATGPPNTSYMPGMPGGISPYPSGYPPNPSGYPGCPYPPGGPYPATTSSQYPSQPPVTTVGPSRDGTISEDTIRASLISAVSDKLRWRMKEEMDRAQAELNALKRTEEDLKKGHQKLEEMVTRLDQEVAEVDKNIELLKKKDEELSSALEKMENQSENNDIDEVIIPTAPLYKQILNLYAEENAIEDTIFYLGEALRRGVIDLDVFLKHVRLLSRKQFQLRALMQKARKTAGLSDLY
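FP read-out: FITC-PTAP peptide, 50 nM final, binding Tsg101 binding domain, 10 uM final; 20 min, r.t.; 10 mM HEPES pH 7.5, 0.15 M NaCl, 0.01% Tween 20, 3 mM EDTA, 0.1 mM TCEP.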
* hit, by the source's call; ? = inconclusive; nt = no result given; [ ] = remark or other dose. This excerpt belongs to a sample that is enriched for hits. Unless noted, calls come from the whole dose curve; as a rule, active = well fitted curve in the direction sought with a large enough effect; inconclusive = small, poorly fitted or top-dose-only effect, or another doubt; inactive = no such curve, though single readings can be large; an effect the other way counts as inactive or inconclusive. Potency is the fitted concentration of half-maximal effect.

SMILES	HTT aggregate	HTT ATP protect	Anesthetic bind	Epigenetic derep	PINK1 modulator	TSG101-PTAP inh
C[n+]1ccnc2ccccc21	nt	nt	nt	nt	-1%	nt
N#Cc1c(NCc2ccccc2)ccnc1NCc1cccnc1	22µM*	11%[10 µM]	-21%	5%	0%	-7%
CCOC(=O)N1CCN(Cc2ccc(O)c3ncccc23)CC1	-19%[9.22 µM]	-30%[10 µM]	-17%	4µM*	?	0%
CC1Cc2ccccc2N1C(=O)CSC1=NCCS1 (centres undefined)	-3%	18%[10 µM]	?	-3%	11µM*	-8%
O=C(Nc1ccc(Oc2ccc(NC(=O)Nc3ccc([N+](=O)[O-])cc3)cc2)cc1)Nc1ccc([N+](=O)[O-])cc1	-25%[9.22 µM]	-19%[10 µM]	-7%	7%	28µM*	-1%
O=C(Nc1nc2c(F)cc(F)cc2s1)c1ccc(S(=O)(=O)N2CCc3ccccc32)cc1	nt	nt	46%	-4%	16µM*	nt
CC(C)Cc1nc2cc(NS(=O)(=O)N(C)C)cc(C(=O)N3CCc4sccc4C3)c2n1C	nt	nt	nt	nt	0%	nt
COc1cc(/C=C2/CC/C(=C/c3ccc(O)c(OC)c3)C2=O)ccc1O	-2%[9.22 µM]	1%[10 µM]	5%	25µM*	3%	17%
COC(=O)c1oc2ccc(OC)cc2c1N	2.8µM*	-94%[10 µM]	-8%	-2%	1%[38.3 µM]	-2%
O=C(Nc1ccc(N2CCOCC2)c(S(=O)(=O)Nc2ccccc2Cl)c1)c1ccccc1	nt	nt	nt	nt	1%	2%
O=C(Nc1cccc(N2CCC(NCc3cnn(-c4cccc(F)c4)c3)CC2)c1)c1ccncc1	nt	nt	nt	nt	2%	nt
Cn1nnnc1SCCCNCc1cc(Br)ccc1OCc1ccccc1F	nt	nt	-15%	-2%	-1%	nt
O=C(N/N=C/c1ccc(F)cc1)c1c(O)c2ccccc2[nH]c1=O	3.5µM*	-51%[10 µM]	2%	-1%	4.5µM*	0%
Cc1ccc(NS(=O)(=O)c2ccc(C(=O)N3CCN(c4ccccn4)CC3)cc2)cc1	11µM*	-14%	?	0%	2%	-2%
COc1cc(OC)c(/C=C2/C(=O)Nc3ccccc32)c(OC)c1	nt	-22%[1.9 µM]	nt	3%	nt	nt
CCC1CCCCN1C(=O)CSc1nc2ccsc2c(=O)n1Cc1ccccc1 (centres undefined)	16µM*	-33%	?	-1%	1%	-8%
CC1=C(C#N)C(NC(=O)C2CC2)(C(F)(F)F)C(=O)N1 (centres undefined)	0.32µM*	-55%[10 µM]	7%	-2%	0%	-1%
Cc1ccc(-c2csc(N3CCC(C(N)=O)CC3)n2)cc1	nt	nt	nt	nt	-1%	nt
O=C(COc1ccc(Cl)cc1)Nc1ncc([N+](=O)[O-])s1	13µM*	-59%	-6%	-1%	16µM*	0%
O=C1C(C2=C(O)c3ccccc3C2=O)=Nc2ccccc21	-26%	-28%	-18%	7.9µM*	-3%	-6%
Cc1ccc(C2=CC(c3ccc(N(C)C)cc3)n3nnnc3N2)cc1 (centres undefined)	10µM*	-22%	-19%	19%	7%	5%
O=C(CCC(=O)c1cccs1)OCC(=O)c1ccc(Cl)s1	3%	-16%[10 µM]	28µM*	7%	0%	2%
Cn1c(=N)n(CC(=O)O)c2ccccc21	5.6µM*	0%	5%	-1%	0%	-6%
CC1=Nc2ccccc2/C1=C\c1nc(-c2ccc(C(F)(F)F)cc2)oc1O	-2%	-5%	-13%	13µM*	?	?
Cc1c(C(=O)Nc2ccc(Oc3ccccc3)cc2)sc2nc3n(c(=O)c12)CCC3	4.5µM*	-44%	?	-1%	1%	-1%
SMILES	HTT aggregate	HTT ATP protect	Anesthetic bind	Epigenetic derep	PINK1 modulator	TSG101-PTAP inh
Cc1nc2ccc(NS(=O)(=O)c3ccc(Br)cc3)cc2s1	nt	nt	nt	nt	5%	1%
Cc1ccc(NC(=O)c2sc3nc(-c4ccncc4)ccc3c2N)cc1	nt	nt	64%	22µM*	32µM*	nt
CCN(CC)c1ccc(/C=C(/C#N)c2nc3ccccc3[nH]2)c(OC(C)C)c1	?	-110%	?	13µM*	4%	?
Cc1ccc(-c2ccnc(-n3ncc(C(=O)NC[C@@H]4CCCN5CCCC[C@H]45)c3C3CC3)n2)o1	nt	nt	nt	nt	-1%	nt
CCCC1=Nc2cc(C(=O)NC3CCCCC3)ccc2Sc2ccc(C)cc21	nt	nt	7%	4%	2%	nt
N=c1c2c(n(Cc3ccc(Br)cc3)c3c1CCC3)CCCC2	?	-38%[10 µM]	6%	-1%	35µM*	-11%
N#Cc1c(N)c(C(=O)c2ccccc2)n2c1CCC2	-3%	2%[10 µM]	3%	0%	-6%[38.3 µM]	-7%
CCOC(=O)c1cc(-c2ccccc2)n(CCCC(=O)Nc2ccc(CC)cc2)c1C	nt	nt	12%	-1%	0%	nt
COc1ccc(S(=O)(=O)N2CCC(c3cc(-c4cccc5ccccc45)n[nH]3)CC2)cc1	?	-54%	-2%	1%	0%	-7%
COc1ccc(/C=C(/C(=O)c2cccs2)N2C=CC=CC2=C(C#N)C#N)cc1	22%[9.22 µM]	5%[10 µM]	-17%	-1%	0%	-8%
CN(C)c1nc(CN2CCCCC2c2cccnc2)nc2ccccc12 (centres undefined)	nt	nt	nt	nt	1%	nt
O=C(/C=C/c1ccc(C(F)(F)F)cc1)OC(C(=O)NC1CC1)c1ccccc1 (centres undefined)	nt	nt	nt	nt	-1%	nt
COCc1c(C(=O)N2CC3CCC2C3)cnn1-c1nccc(-c2ccccc2OC)n1 (centres undefined)	nt	nt	nt	nt	1%	nt
Cc1oc(-c2ccccc2NC(=O)C2CCCO2)nc1CNC(=O)c1cc(Cl)ccc1F (centres undefined)	nt	nt	nt	nt	1%	nt
CC1=C(C(=O)O)N2C(=O)[C@@H](NC(=O)[C@@H](N)c3ccccc3)[C@@H]2SC1	nt	?	8%[29.3 µM]	2%[16.9 µM]	nt	nt
O=S(=O)(c1ccc2c(c1)OCO2)N1CCN(c2nc(-c3cccs3)nc3ccccc23)CC1	nt	nt	nt	nt	-1%	nt
COc1ccccc1N=Nc1ccc(O)c2ncccc12	nt	nt	-4%	nt	11%	-4%
CC(Nc1oc(-c2ccc(COc3ccccc3)o2)nc1C#N)c1ccccc1 (centres undefined)	nt	nt	51%	3%	3%	nt
COc1ccc2cc3c(N)nn(C(=O)Cc4c[nH]c5ccccc45)c3nc2c1	3.2µM*	3%[10 µM]	-18%	0%	-1%	-1%
O=C(COC(=O)CC1CC2CCC1C2)NC(=O)NCc1ccco1 (centres undefined)	?	-69%[10 µM]	13µM*	7%	-1%	-11%
